Laboratory results published in PubChem BioAssay AID1159580 (chemical genetic matrix, 2015).
In all, about 5,500 compounds went through this assay and about 2,000 (36%) were called active. About 18% were inconclusive and are not listed. Some of the results follow. A number with no mark means an inactive call. Rule as the data show it: active = normalized growth mostly below about 0.91 (no sharp cut-off); inconclusive = no clear call, values can overlap the other calls; inactive = mostly above about 0.92.

Assay: chemical genetic growth profiling, strain panel (AID 1159580);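 also: tested at 20 µM; growth read once vehicle control cultures reached saturation at 30 °C; 1 = growth at the plate median or of vehicle wells; lower values mean less growth of the strain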
Details: S. cerevisiae deletion strains, growth OD
[1] = locus YDL101C, strain DUN1, hits give low values
[2] = locus YHR030C, strain SLT2, hits give low values

Cc1nc(-c2nnc(Sc3ccc(C(F)(F)F)cc3[N+](=O)[O-])n2C)cs1
normalized growth (locus YAL013W, strain DEP1, hits give low values): 1.01 | normalized growth (locus YBR229C, strain ROT2, hits give low values): 1.01 | normalized growth (locus YCL061C, strain MRC1, hits give low values): 0.995 | normalized growth [1]: 1 | normalized growth (locus YDR150W, strain NUM1, hits give low values): 0.993 | normalized growth (locus YEL061C, strain CIN8, hits give low values): 0.998 | normalized growth (locus YGR078C, strain PAC10, hits give low values): 1.01 | normalized growth [2]: 0.965 | normalized growth (locus YHR087W, strain rtc3, hits give low values): 1.02 | normalized growth (locus YJR043C, strain POL32, hits give low values): 1.01 | normalized growth (locus YJR075W, strain HOC1, hits give low values): 0.987 | normalized growth (locus YLR039C, strain RIC1, hits give low values): 0.965 | normalized growth (locus YLR058C, strain SHM2 (second series), hits give low values): 1.01 | normalized growth (locus YLR085C, strain ARP6, hits give low values): 1.14 | normalized growth (locus YLR262C, strain YPT6, hits give low values): 0.844 | normalized growth (locus YML094W, strain GIM5, hits give low values): 1.01 | normalized growth (locus YMR219W, strain ESC1, hits give low values): 1 | normalized growth (locus YMR263W, strain SAP30, hits give low values): 1.02 | normalized growth (locus YNL153C, strain GIM3, hits give low values): 0.998 | normalized growth (locus YNL298W, strain CLA4 (second series), hits give low values): 1.01 | normalized growth (locus YNL322C, strain KRE1, hits give low values): 1 | normalized growth (locus YNR030W, strain Alg12, hits give low values): 1.01 | normalized growth (locus YPL055C, strain LGE1, hits give low values): 1.02 | normalized growth (locus YPL241C, strain CIN2, hits give low values): 1 | normalized growth (locus YPR135W, strain CTF4, hits give low values): 0.956

Cc1ccc(S(=O)(=O)n2c(Sc3ccc([N+](=O)[O-])cc3[N+](=O)[O-])nc3cc(C)ccc32)cc1
normalized growth (locus YAR019C, strain CDC15, hits give low values): 0.996 | normalized growth (locus YBL105C, strain PKC1, hits give low values): 0.972 | normalized growth (locus YBR135W, strain CKS1, hits give low values): 0.983 | normalized growth (locus YBR136W, strain MEC1, hits give low values): 0.986 | normalized growth (locus YBR160W, strain CDC28, hits give low values): 0.986 | normalized growth (locus YDL017W, strain CDC7, hits give low values): 0.986 | normalized growth (locus YDL028C, strain MPS1, hits give low values): 0.992 | normalized growth [1]: 0.989 | normalized growth (locus YDL108W, strain KIN28, hits give low values): 0.987 | normalized growth (locus YDL132W, strain cdc53, hits give low values): 0.989 | normalized growth (locus YDL214C, strain PRR2, hits give low values): 0.947 | normalized growth (locus YDR052C, strain DBF4, hits give low values): 0.987 | normalized growth (locus YDR054C, strain cdc34, hits give low values): 0.986 | normalized growth (locus YDR226W, strain ADK1, hits give low values): 0.987 | normalized growth (locus YDR477W, strain SNF1, hits give low values): 0.968 | normalized growth (locus YER123W, strain YCK3, hits give low values): 0.92 | normalized growth (locus YER133W, strain GLC7, hits give low values): 0.945 | normalized growth (locus YFL009W, strain cdc4, hits give low values): 0.989 | normalized growth (locus YFL029C, strain CAK1, hits give low values): 0.988 | normalized growth (locus YFR003C, strain YPI1, hits give low values): 0.986 | normalized growth (locus YFR019W, strain FAB1, hits give low values): 0.961 | normalized growth (locus YFR028C, strain CDC14, hits give low values): 0.99 | normalized growth (locus YGR040W, strain KSS1, hits give low values): 0.97 | normalized growth (locus YGR052W, strain FMP48, hits give low values): 0.966 | normalized growth (locus YGR092W, strain DBF2, hits give low values): 0.86 | normalized growth [2]: 0.839 (active) | normalized growth (locus YHR079C, strain IRE1, hits give low values): 0.884 | normalized growth (locus YHR082C, strain KSP1, hits give low values): 1.04 | normalized growth (locus YHR205W, strain SCH9, hits give low values): 0.868 | normalized growth (locus YIL147C, strain SLN1, hits give low values): 0.99 | normalized growth (locus YJL095W, strain BCK1, hits give low values): 0.879 | normalized growth (locus YJL128C, strain PBS2, hits give low values): 0.939 | normalized growth (locus YJL157C, strain FAR1, hits give low values): 0.936 | normalized growth (locus YJR016C, strain ILV3, hits give low values): 0.986 | normalized growth (locus YJR066W, strain TOR1 (second series), hits give low values): 0.898 | normalized growth (locus YJR066W, strain TOR1, hits give low values): 1 | normalized growth (locus YKL048C, strain ELM1, hits give low values): 0.947 | normalized growth (locus YKL067W, strain YNK1, hits give low values): 0.935 | normalized growth (locus YKL101W, strain HSL1, hits give low values): 0.917 | normalized growth (locus YKL193C, strain SDS22, hits give low values): 0.996 | normalized growth (locus YKL203C, strain TOR2, hits give low values): 1 | normalized growth (locus YLR113W, strain HOG1, hits give low values): 0.748 (active) | normalized growth (locus YLR133W, strain CKI1, hits give low values): 0.932 | normalized growth (locus YLR403W, strain SFP1, hits give low values): 0.917 | normalized growth (locus YML070W, strain DAK1, hits give low values): 0.926 | normalized growth (locus YMR001C, strain CDC5, hits give low values): 0.987 | normalized growth (locus YMR205C, strain PFK2 (second series), hits give low values): 0.947 | normalized growth (locus YMR277W, strain FCP1, hits give low values): 0.988 | normalized growth (locus YNL006W, strain LST8, hits give low values): 0.971 | normalized growth (locus YNL020C, strain ARK1, hits give low values): 0.898 | normalized growth (locus YNL161W, strain CBK1, hits give low values): 0.968 | normalized growth (locus YNL183C, strain NPR1, hits give low values): 0.958 | normalized growth (locus YNL207W, strain RIO2, hits give low values): 0.984 | normalized growth (locus YNL222W, strain SSU72, hits give low values): 0.975 | normalized growth (locus YNL307C, strain MCK1 (second series), hits give low values): 0.901 | normalized growth (locus YOL078W, strain AVO1, hits give low values): 0.987 | normalized growth (locus YOL136C, strain PFK27, hits give low values): 0.919 | normalized growth (locus YOR061W, strain CKA2, hits give low values): 0.873 | normalized growth (locus YOR119C, strain RIO1, hits give low values): 1.03 | normalized growth (locus YOR231W, strain MKK1, hits give low values): 0.887 | normalized growth (locus YOR329C, strain SCD5, hits give low values): 0.968 | normalized growth (locus YPL031C, strain PHO85, hits give low values): 0.951 | normalized growth (locus YPL153C, strain RAD53, hits give low values): 0.964 | normalized growth (locus YPL204W, strain HRR25, hits give low values): 0.931 | normalized growth (locus YPL209C, strain IPL1, hits give low values): 0.971 | normalized growth (locus YPL256C, strain CLN2, hits give low values): 0.862 | normalized growth (locus YPR025C, strain CCL1, hits give low values): 0.988 | normalized growth (locus YPR106W, strain ISR1, hits give low values): 0.989 | normalized growth (locus YPR111W, strain DBF20, hits give low values): 0.966 | normalized growth (strain NNK1, hits give low values): 0.982 | normalized growth (strain TSCII, hits give low values): 0.986
